AID504770 = growth inhibitors of E. coli YBA685 in a screen for V. cholerae RctB (chromosome II replication) inhibitors. E. coli YBA685 rctB-dependent plasmid, OD600 growth, 3 h; stronger effect = lower value. z-score (test concentration not listed). hit rate 0.27% among 130,000; in the data active means z-score below about -2, passing the limit was not always enough
Ba CapD inh = blocks the Bacillus anthracis CapD enzyme | purified CapD enzyme, fluorescence intensity read-out; stronger effect = lower value | z-score (test concentration not listed) | hit rate 0.23% among 140,000; in the data active means z-score mostly below about -2.9, no sharp cut-off; inactive means mostly above about -1.9
Starred values were filed as active, the others as inactive. Only some compounds are listed: those with a hit (about 0.36% of all), similar ones and a draw of the others.

Screening Cc1ccc(OC(=O)OCSc2nn[nH]n2)cc1 returned AID504770 -0.5 and Ba CapD inh -7.11*.
`CO/N=C(\C(=O)NC1C(=O)N2C(C(=O)OCOC(=O)C(C)(C)C)=C(/C=C\c3scnc3C)CSC12)c1csc(N)n1` (stereo not given) gave AID504770 -0.1.
CCn1c(SCc2cccc3ccccc23)nnc1-c1ccco1 was read as AID504770 2.2.
`COc1ccc(C(=O)Nc2nccs2)c(OC)c1` gave AID504770 -0.9.
For O=C(Oc1ccc(N(C(=O)c2ccccc2)S(=O)(=O)c2cccs2)cc1)c1ccccc1 the results were AID504770 0.25 and Ba CapD inh 0.34.
`COC(=O)c1ccccc1NC(=O)c1cc(OC)c(OC)c(OC)c1` gave Ba CapD inh 4.43.
`O=C(Nc1ccccc1)c1ccccc1OCC(=O)N1CCCC1` gave AID504770 -2.95*.
CN(c1ccccc1)c1cc(N2CCCCC2)c2nonc2c1[N+](=O)[O-] was read as Ba CapD inh -0.325.
COc1cc(/C=C\C(=O)NCCc2cc3ccc(C)cc3[nH]c2=O)cc(OC)c1OC was read as AID504770 0.25 and Ba CapD inh 4.28.
`Cc1ccc(C)n1-c1cccc(C(=O)O)c1` gave AID504770 2.45 and Ba CapD inh -8.55*.
Screening C/C(=N/NC(=O)c1c(N)no[n+]1[O-])c1cccs1 returned AID504770 -0.2.
Screening COc1ccc2c(c1)C1(NNc3ccccc3O1)C(=O)N2 (stereo not given) returned AID504770 -10.7*.
`N#C/C(=N/O)c1nc2ccccc2s1` gave AID504770 0.85 and Ba CapD inh -4.49*.
`Cc1cc(C)c(NC(=O)c2cn3c4c(c(N5CCN(C)CC5)c(F)cc4c2=O)OCC3C)c(C)c1` (stereo not given) gave AID504770 -1.8.
`COC(=O)c1ccc(NC(=O)CNC2CCCCCC2)cc1` gave AID504770 -1.05.
`O=C(NC1CCCCC1)c1cc(-c2ccco2)on1` gave AID504770 -0.2 and Ba CapD inh -4*.
O=C(O)c1cccc(-n2cccc2)c1 was read as AID504770 -0.5.
`O=C(c1c2c(nc3ccccc13)CCCC2)N1CCCCC1` gave AID504770 0.2.
For Cn1c(=O)n(C)c2ccccc21 the results were AID504770 0.6 and Ba CapD inh 0.69.
Screening O=C(ON1C(=O)CCC1=O)c1ccc(Cl)cc1Cl returned AID504770 -0.3 and Ba CapD inh -3.96*.
Screening COC(=O)/C=C/S(=O)(=O)c1ccc(NC(C)=O)cc1 returned AID504770 -1.15 and Ba CapD inh -0.415.
Screening O=C(O)c1cccc(N2C(=O)/C(=C/c3ccc(-c4cc(Cl)ccc4Cl)o3)C=C2c2ccccc2)c1 returned Ba CapD inh 0.265.
CS(=O)(=O)N1CCc2cc(NC(=O)c3cccc(C(F)(F)F)c3)ccc21 was read as Ba CapD inh -1.05.
`CCCNC(=O)c1cc(-c2ccco2)on1` gave AID504770 -0.15 and Ba CapD inh -4.73*.
Screening O=C(COc1coc(CN2CCc3ccccc32)cc1=O)Nc1ccc2c(c1)OCCO2 returned AID504770 0.7.
Cc1nn(-c2ccccc2)c2c1C(C(F)(F)F)(C(F)(F)F)N=C(N1CCOCC1)O2 was read as AID504770 0.55 and Ba CapD inh 0.87.
`CCOc1ccc(-c2cc(C(N)=O)on2)cc1` gave AID504770 -0.25 and Ba CapD inh -0.865.
`COc1ccc(C(=O)OCC(=O)Nc2sc3c(c2C#N)CCC3)cc1OC` gave AID504770 0.6 and Ba CapD inh -0.245.
`CCC(=O)c1cc(Cl)ccc1O` gave AID504770 -0.2.
`COc1ccc(/C=C2\C=C(c3ccccc3)N(c3cccc(C(=O)O)c3)C2=O)cc1Br` gave Ba CapD inh 1.14.
`Cc1ccc(OCCN2CCN(c3nc(NCc4ccccc4)c4ccccc4n3)CC2)cc1` gave AID504770 -0.85 and Ba CapD inh 70.5.
For CCOC(=O)c1ccc(N=Cc2ccc(CC)cc2)cc1 the results were AID504770 -0.15 and Ba CapD inh 0.48.
Screening O=c1oc(-c2ccco2)ns1 returned AID504770 -2.05 and Ba CapD inh -8.54*.
O=C1c2ccccc2-c2nc3ccccc3nc21 was read as AID504770 -0.4 and Ba CapD inh 0.365.
`CCC(Sc1nc2n[nH]c(C)c2c(=N)n1-c1ccc(Br)cc1)C(=O)NCc1ccco1` (stereo not given) gave Ba CapD inh 0.405.
CN(C)C(=O)CCCc1nc(-c2ccc(Cl)cc2)no1 was read as AID504770 -2.4* and Ba CapD inh -0.955.
COc1ccc(CN(Cc2nc3ccccc3c(=O)[nH]2)C(=O)NCc2ccccc2)cc1 was read as AID504770 -3.55*.

Screens as filed in PubChem BioAssay.
